Measured values taken from PubChem BioAssay (NCATS).
Inconclusive results are not listed. Activity calls are given as the source filed them. Unless noted, no rule for the calls is given here.

What was measured:
[1] = qHTS assay for cell viability of HEK293 cells (AID 743288; active = well fitted cell-killing curve with a large enough effect; also: % is scaled to controls: 0 for no effect and ±100 for the full control effect; nearly all actives have a fitted effect of over 50% in size); conditions: ATP luminescence (CellTiter-Glo), 18 h, stronger effect = lower value
Summary of the method: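 ATP luminescence (CellTiter-Glo) reports metabolically competent cell number after parental HEK293 cells, 2,000/well, were treated with DMSO-dissolved compounds for 18 h at 37 C; reagent incubation 30 min, room temperature.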

[2] = qHTS assay for cell viability of the p53RE-bla HCT-116 cell line (AID 743292; active = well fitted cell-killing curve with a large enough effect; also: % is scaled to controls: 0 for no effect and ±100 for the full control effect; nearly all actives have a fitted effect of over 55% in size); conditions: p53RE-bla HCT-116 viability, ATP luminescence, 16 h; series mostly up to 95 µM
Summary of the method: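 ATP-based luminescent viability (CellTiter-Glo, 30 min RT) after 16 h compound treatment at 37 C of p53RE-bla HCT-116 cells, seeded at 4,000 cells/well and rested 5 h before dosing.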

[3] = biological target: Nuclear receptor subfamily 1 group I member 2 (Rattus norvegicus) (UniProt Q9R1A7); test: qHTS assay for small molecule activators of the rat pregnane X receptor (rPXR) signaling pathway (AID 651751); conditions: rPXR reporter cells, luciferase (One-Glo), 24 h; also: 0% is about no effect
Sequence of Nuclear receptor subfamily 1 group I member 2 (Rattus norvegicus) (Q9R1A7 whole entry, looked up): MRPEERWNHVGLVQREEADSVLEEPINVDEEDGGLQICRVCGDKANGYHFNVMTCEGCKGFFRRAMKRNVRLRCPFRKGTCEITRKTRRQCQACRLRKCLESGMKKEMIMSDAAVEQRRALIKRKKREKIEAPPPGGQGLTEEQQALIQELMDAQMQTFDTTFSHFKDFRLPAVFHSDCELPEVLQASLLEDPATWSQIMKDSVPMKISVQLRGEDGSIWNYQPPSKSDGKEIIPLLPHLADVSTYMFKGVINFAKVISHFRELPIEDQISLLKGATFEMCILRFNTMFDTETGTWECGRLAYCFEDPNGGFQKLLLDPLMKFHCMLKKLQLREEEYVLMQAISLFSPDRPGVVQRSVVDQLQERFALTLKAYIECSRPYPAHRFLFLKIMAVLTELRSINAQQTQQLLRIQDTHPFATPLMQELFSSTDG

[4] = qHTS assay for small molecule activators of the human pregnane X receptor (PXR) signaling pathway (AID 720659); conditions: DPX-2 HepG2 CYP3A4-luciferase, 24 h; series mostly up to 92.3 µM; also: 0% is about no effect

Cc1cc(C)cc(N)c1
inactive: max response [1] -3.25% | Potency [2] | max response [3] 9.8% | outcome [4]

CC(C)=CCl
inactive: max response [1] -6.69% | Potency [2] | max response [3] 3.22% | outcome [4]

C=C(C)C(=O)OC
inactive: max response [1] 0.0882% | Potency [2] | max response [3] 2.17% | outcome [4]

C=CCCC
inactive: max response [1] -5.1% | Potency [2] | max response [3] 2.44% | outcome [4]

C=CCCCC
inactive: max response [1] 3.02% | Potency [2] | max response [3] 0.496% | outcome [4]

CCNS(=O)(=O)c1ccc(C)cc1
inactive: max response [1] -4.78% | Potency [2] | max response [3] 2.12% | outcome [4]

CC/C=C/C#N
inactive: max response [1] 5.67% | Potency [2] | max response [3] 1.47% | outcome [4]

C=C(C)OC(C)=O
inactive: max response [1] -0.625% | Potency [2] | max response [3] -1.49% | outcome [4]

CCOCC(=O)O
inactive: max response [1] -0.256% | Potency [2] | max response [3] 1.81% | outcome [4]

O=C(Cl)c1c(Cl)cccc1Cl
inactive: max response [1] 0.0079% | Potency [2] | max response [3] -2.88% | outcome [4]

CCOc1ccccc1N
inactive: max response [1] 0.362% | Potency [2] | max response [3] 2.86% | outcome [4]

Nc1ccc([N+](=O)[O-])c(N)c1
inactive: max response [1] 8.4% | Potency [2] | max response [3] 1.18% | outcome [4]

Cc1ccc(C)cc1
inactive: max response [1] -11.4% | Potency [2] | max response [3] 0.288% | outcome [4]

CCCCC(CC)CNCC(CC)CCCC (stereo not given)
inactive: max response [1] -4.58% | Potency [2] | max response [3] -1.1% | outcome [4]

C=Cc1ccc(C=C)cc1
inactive: max response [1] -2.33% | Potency [2] | max response [3] -2.76% | outcome [4]
